High-throughput results from PubChem.
SMN2 splice enh = qHTS Assay for Enhancers of SMN2 Splice Variant Expression; AID 1458, 2008; Potency, µM (doses to about 46.1 µM), without a hit: at the highest dose activity change, positive = activation, most hits filed as activators; HEK293 SMN2-luciferase splicing reporter, luminescence, 30-36 h; actives 2.8% (n = 210,000); also: % of control where 0% means no effect; nearly all actives have a fitted effect of over 55% in size
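HEK293 cells carry an SMN2 minigene-luciferase reporter in which exon 7 inclusion puts luciferase in frame. Cells were seeded at 2000 cells/well, attached for 10-12 hours, then exposed to compounds for 30-36 hours at 37C before ONE-Glo luminescence.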
ELG1 genotoxic = qHTS screen for small molecules that induce genotoxicity in human embryonic kidney (HEK293T) cells expressing luciferase-tagged ELG1. Potency, µM (titrated, usually from 46 µM), without a hit: at the highest dose activity change, positive = activation, actives largely listed as activators. HEK293T ELG1-luciferase reporter, luminescence, 16 h. actives 1.3% (n = 330,000); also: % of control where 0% means no effect; nearly all actives have a fitted effect of over 60% in size
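Screening used a luciferase reporter fused to human ELG1 in HEK293T cells. Luminescence was read on a CCD plate imager after 16 hr exposure and 30 min ONE-Glo incubation.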
Luc counter = Counterscreen for Luciferase (Kinase-Glo TM) Inhibition; Luciferin 4-monooxygenase (Photuris pensylvanica), Q27757; Kinase-Glo luciferase, ATP luminescence, 8 min; Potency, µM (titrated, usually from 38.3 µM), for the others: top-dose activity change, negative = inhibition, actives largely listed as inhibitors; actives 0.28% (n = 200,000); AID 1379, 2008; also: % is scaled to controls: 0 for no effect and ±100 for the full control effect; nearly all actives have a fitted effect of over 60% in size
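Inhibition of Kinase-Glo luciferase light generation was assessed at 10 uM ATP in pH 7.2 imidazole buffer, with luminescence measured after eight minutes at ambient temperature.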
FLuc counter = qHTS profiling assay for firefly luciferase inhibitor/activator using purifed enzyme and Km concentrations of substrates (counterscreen for miR-21 project) | purified FLuc, Km substrates, luminescence inhibition | Potency, µM (titrated, usually from 57.5 µM), without a hit: at the highest dose activity change, negative = inhibition, hits mostly inhibitors | Luciferin 4-monooxygenase (Photinus pyralis), P08659 | actives 6.9% (n = 360,000);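 also: plate controls were vehicle for no effect and reference inhibitor for full effect; nearly all actives have a fitted effect of over 55% in size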
Target sequence (P08659 whole entry, looked up): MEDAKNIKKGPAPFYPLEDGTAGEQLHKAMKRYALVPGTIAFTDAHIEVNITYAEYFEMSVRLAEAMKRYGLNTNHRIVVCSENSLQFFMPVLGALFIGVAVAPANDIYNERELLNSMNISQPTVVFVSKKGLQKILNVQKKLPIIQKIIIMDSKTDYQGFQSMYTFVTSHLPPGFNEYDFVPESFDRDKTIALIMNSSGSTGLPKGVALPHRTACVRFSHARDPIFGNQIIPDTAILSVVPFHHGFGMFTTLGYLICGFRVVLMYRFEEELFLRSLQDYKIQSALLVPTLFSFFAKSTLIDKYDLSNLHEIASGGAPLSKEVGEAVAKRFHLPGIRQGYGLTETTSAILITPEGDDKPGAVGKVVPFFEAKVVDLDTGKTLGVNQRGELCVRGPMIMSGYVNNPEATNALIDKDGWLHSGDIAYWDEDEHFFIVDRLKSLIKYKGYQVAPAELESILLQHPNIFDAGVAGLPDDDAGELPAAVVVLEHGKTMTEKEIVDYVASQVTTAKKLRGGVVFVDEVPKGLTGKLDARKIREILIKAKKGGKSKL
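Purified P. pyralis luciferase, 10 nM final, with Km-level 10 uM D-luciferin and 10 uM ATP in 50 mM Tris acetate pH 7.5, 10 mM Mg acetate, 0.01% Tween-20, 0.05% BSA; 6-point qHTS titration about 60 µM downward; luminescence read.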
NPC1 prom act = qHTS Assay for NPC1 Promoter Activators. Huh7 NPC1 promoter luciferase reporter, 24 h. Potency, µM (doses to about 9.22 µM), inactives show at the highest dose activation, actives largely listed as activators. actives 2.4% (n = 320,000); also: % of control where 0% means no effect; nearly all actives have a fitted effect of over 60% in size
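Cells: Huh7 expressing luciferase under the NPC1 promoter, 1500/well. Seeded 2 h, compound added, incubated 24 h at 37 °C. Luciferase reagent, 10 min ambient, then luminescence.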
Rab9 prom act = qHTS Assay for Rab9 Promoter Activators; Huh7 Rab9 promoter-luciferase reporter, luminescence, 24 h; Potency, µM (top dose mostly 9.22 µM), for inactives: at the highest dose activation, negative = inhibition, hits mostly activators; actives 2.8% (n = 320,000); also: % of control where 0% means no effect; nearly all actives have a fitted effect of over 60% in size
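Promoter activation is measured as luciferase luminescence in Huh7 cells stably transfected with a Rab9 promoter–luciferase construct, following 24 h compound exposure at 37 °C and 10 min reagent incubation at ambient temperature.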
The depositor's hits bear a star; u = inconclusive; x = not tested or not shown; [ ] = remark or other dose. The list is not random: actives were taken first. Their share in the collection is about 7.5%. Calls follow the shape of the dose curve; as a rule, active = well fitted curve in the direction sought with a large enough effect; inconclusive = small, poorly fitted or top-dose-only effect, or another doubt; inactive = no such curve, though single readings can be large; an effect the other way counts as inactive or inconclusive. Potency is read from the fitted curve at half-maximal effect.

SMILES	SMN2 splice enh	ELG1 genotoxic	Luc counter	FLuc counter	NPC1 prom act	Rab9 prom act
O=C(CSc1nnnn1-c1ccc(Cl)cc1)NC(=O)Nc1ccc2c(c1)OCCO2	u	17%	-3%	u	u	u
CSc1nncc(-c2ccccc2)n1	7%	6%	-6%	-10%	-1%	13%
COCCCN(C(=O)c1ccccc1F)c1nc(-c2ccc(OC)cc2)cs1	x	-3%	x	-17%	-4%	-1%
CC(/C=N/NC(=O)CSc1nc2ccccc2n1C)=C\c1ccco1	10%	-2%	-6%	-16%	0%	-5%
c1ccc(-c2nc(-c3ccc(-c4ccon4)s3)no2)cc1	x	u	x	1.2µM*	1.1µM*	1.4µM*
Cc1cccc(N2CCN(C(=O)c3ccc(NC4=NC5CS(=O)(=O)CC5S4)cc3)CC2C)c1 (centres undefined)	x	1%	x	1%	0%	-1%
COc1ccc(/C=C/C(=O)c2ccccc2O)cc1CN1CCOCC1	-12%	-9%	-2%	-3%	-3%	2%
COC(=O)c1ccc(C(NC(=O)OCc2ccccc2)/C(=C/[C@@H](C)C(=O)NCc2nc3ccccc3n2C)c2cccnc2)cc1 (some centres undefined)	0%	x	-3%	x	x	x
Cn1ncc2c(Nc3ccc4ccccc4c3)ncnc21	x	u	x	11µM*	u	3.2µM*
Cc1cccc(/C=N/N2CCN(c3ccccc3)CC2)c1	18µM*	u	-5%	7.6µM*	u	u
O=C(Nc1ccc2c(c1)OCO2)C1CCCN1C(=O)Nc1cccc(F)c1 (centres undefined)	-4%	-3%	-1%	-2%	-3%	13%
COC1=C(Nc2ccc(C)cc2)C(=O)c2ccccc2C1=O	u	6%	-12%	17µM*	u	u
CC(C)=NOC(=O)c1ccc(-c2ccccc2)cc1	u	1%	1%	8.5µM*	0%	-11%
Fc1ccccc1-c1nc(-c2ccccc2)oc1NC1CCCCC1	19%	x	-4%	x	x	x
CCOC(=O)c1c(C)[nH]c(N=Nc2ccccc2C)c1C	19%	23µM*	-4%	15µM*	28%	u
O=C(c1cc(-c2ccc(O)cc2)on1)N1CCCC1	x	4.6µM*	x	6µM*	0.45µM*	0.4µM*
Cc1cc(C)c(-c2nc3ccccc3s2)[nH]1	x	u	x	4.8µM*	4%	9%
O=CN/N=C/c1c(O)ccc2ccccc12	x	0%	x	-1%	-33%	-29%
c1coc(CNc2nc(-c3ccncc3)cs2)c1	16%	0%	0%	u	26%	15%
CC(=O)Nc1nc(-c2ccc3ccccc3c2)cs1	x	u	x	1.3µM*	0.63µM*	1.1µM*
NCCSCCC(=O)O	-5%[9.22 µM]	x	-5%[7.66 µM]	x	x	x
C/C(=N\Nc1nc(-c2ccccn2)nc2ccccc12)c1ccc(F)cc1	x	-1%	x	-3%	-20%	-21%
O=C(NCC(F)(F)F)Nc1cccnc1	-10%	1%	0%	-1%	-7%	7%
O=C(Nc1ccc2c(c1)OCO2)c1c(F)cccc1F	10µM*	u	-1%	12µM*	3.5µM*	3.2µM*
CSc1ccccc1OCc1cc(C(=O)N(C)Cc2nonc2C)no1	x	u	x	13µM*	2.2µM*	2µM*
SMILES	SMN2 splice enh	ELG1 genotoxic	Luc counter	FLuc counter	NPC1 prom act	Rab9 prom act
CCOC(=O)/C=C/COc1ccccc1[N+](=O)[O-]	24%	22%	5%	15µM*	15%	u
COc1ccc2oc(=O)c(C(=O)Nc3cccc(C(C)=O)c3)cc2c1	x	8%	x	4.8µM*	28%	u
Cc1cc(C)n(-c2ccc(C(=O)Nc3nc4ccccc4s3)cc2)n1	17%	u	-5%	2.7µM*	2.5µM*	u
c1ccc2oc(-c3csc(N4CCOCC4)n3)cc2c1	3.2µM*	u	0%	0.76µM*	1.3µM*	0.5µM*
Clc1ccc(-c2noc(COc3ccccc3)n2)cc1	-15%	13%	1%	13µM*	11%	23%
O=C(N/N=C/c1ccc2c(c1)OCO2)c1ccc(NC(=O)c2ccccc2Cl)cc1	x	-20%	x	u	-5%	10%
COc1ccc(N/C=C2\CCc3ccccc3C2=O)cc1	x	u	11µM*	0.054µM*	0.25µM*	0.1µM*
Cc1ccc(-c2nc(Nc3ccc(O)cc3)c3ccccc3n2)cc1	x	9%	x	24µM*	15%	16%
CCOC(=O)C1CCCN(C(=O)c2cc(COc3ccc(C)nc3)on2)C1 (centres undefined)	x	-2%	x	u	16%	17%
CCOC(=O)c1c(C)[nH]c(CCC(=O)Nc2cc(C)ccc2OC)c1C	x	x	x	7%	x	x
c1csc(CNc2ccc3c(c2)OCCO3)c1	-11%	8.2µM*	2%	27µM*	9%	14%
Cn1c(/C=C/c2ccc(Cl)cc2)nc2ccccc2c1=O	x	u	x	3.8µM*	4µM*	2.8µM*
Cn1nc(C(F)(F)F)c(/C=N/OC(=O)c2ccccc2)c1Cl	-6%	1%	-1%	u	-2%	-7%
CCCOc1ccc(CC(=O)N/N=C\c2ccc(F)cc2)cc1	x	-5%	x	6%	0%	2%
O=C(NCc1ccccn1)Nc1cc(Cl)ccc1Cl	x	-7%	x	1.2µM*	73%	3.2µM*
COc1ccc(S(=O)(=O)N(C)C[C@@H]2Oc3c(NS(C)(=O)=O)cccc3C(=O)N([C@@H](C)CO)C[C@H]2C)cc1	x	4%	x	x	x	x
COc1ccc(-c2nnc(SCc3csc(N)n3)n2C)cc1	x	2%	x	1%	1%	12%
OC[C@H]1O[C@@H](n2cnc3c(N[C@H]4C[C@H]5CC[C@@H]4C5)ncnc32)[C@H](O)[C@@H]1O	0%	x	x	x	x	x
CC(Oc1ccc(Cl)cc1Cl)C(=O)Nc1ccncc1 (centres undefined)	x	-12%	x	-2%	-2%	-4%
CN(C)CCCNC(=O)c1ccc(/C=N/O)nc1	x	u	-4%	11µM*	2.5µM*	2.8µM*
